The values that follow come from PMC7819943, “Rice protein-binding microarrays: a tool to detect cis-acting elements near promoter regions in rice”.

Whole data set: some 35,000 sequences, median “fluorescence intensity (a.u.)” near 10,000, cut for the highest 2% near 52,000. Many of the other results were omitted from the sample, so the highest values are more common in it than they were.

The target of this assay is T1, OsWOX13 (Oryza sativa, UniProt Q5QMM3 1-267).
T1 sequence: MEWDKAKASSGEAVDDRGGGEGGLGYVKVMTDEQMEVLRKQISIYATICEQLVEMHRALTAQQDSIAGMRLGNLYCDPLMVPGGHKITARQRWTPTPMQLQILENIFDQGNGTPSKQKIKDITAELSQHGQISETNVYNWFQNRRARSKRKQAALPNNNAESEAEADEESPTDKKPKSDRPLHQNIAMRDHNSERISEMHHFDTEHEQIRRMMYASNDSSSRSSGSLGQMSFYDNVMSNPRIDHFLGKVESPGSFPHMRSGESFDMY
In words: protein-binding microarray (RPBM); PBS, 2% BSA, 51.3 ng/ul salmon testes DNA, 50 uM zinc acetate, 200 nM TF, 25 C, 1 h; high values mean tight binding. The settings on record: protein: recombinant; tags: N-terminal polyhistidine and DsRed monomer fusion (pET32a); label: CyDye5-dUTP incorporated in the synthesized complementary strand; 3' TTTTT single-stranded linker to array surface; dsDNA, one strand shown. In short, it runs like this:
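The binding signal is fluorescence intensity per array feature (arbitrary units). Readings came from an Axon 4000B scanner after a washed, 2% BSA-blocked, double-stranded custom Agilent array had been incubated for 1 h at 25 °C with 200 nM protein and 50 µM zinc acetate. The protein was a Ni–NTA-purified transcription factor fused N-terminally to polyhistidine and DsRed, expressed in E. coli BL21-CodonPlus.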
Regarding “CTTAACTGTAACACTATTGCGTTGATTACTTCTACTTATTCGGAGTCACCTAGTGCAG”, the binding signal is 15200 fluorescence intensity (a.u.). With “TTTAAATTTTAATGATCGGTGATTTTGTGCAGGGAAAACGCGGAGTCACCTAGTGCAG”, the binding signal was 24200 fluorescence intensity (a.u.).

Take “CTGAAACTGATTGAACTTTTGTCCATTTTCAGATCGTGTACGGAGTCACCTAGTGCAG”: the binding signal was 49400 fluorescence intensity (a.u.).

“TTCTGATTAGTTACAACTTGAGTTCACTATTGTCATGATACGGAGTCACCTAGTGCAG”: the binding signal was 37200 fluorescence intensity (a.u.). Then “GCCTAATTAATCCATGATTAACCATAAGTGCTGCAGTAACCGGAGTCACCTAGTGCAG”, with 33500 fluorescence intensity (a.u.); and “GGGAAGACGAGATTGAGTGGATCAAAAGCCCTAAACCAATCGGAGTCACCTAGTGCAG”, with 8660 fluorescence intensity (a.u.). Then “CCGTGATTAGCGACATTGCTGTGTGCAACGTTTGTTCCTTCGGAGTCACCTAGTGCAG”, with 37600 fluorescence intensity (a.u.); and “TAAAAGATTTGTATCACAAATTAGTCGCAATTTGTATAATCGGAGTCACCTAGTGCAG”, with 9610 fluorescence intensity (a.u.); and “TAGATAGATTTAGTTTTGATAATGGATAGAGATATTGCCCCGGAGTCACCTAGTGCAG”, with 11600 fluorescence intensity (a.u.). To “ACCAAGTAATTGATATCTAGAAATCCGATACCTAGTACCACGGAGTCACCTAGTGCAG” belongs 55000 fluorescence intensity (a.u.). On to “CCTAATTTCTAACATTATATTGTTGCTTAGTGTACTAACTCGGAGTCACCTAGTGCAG”, for which the binding signal was 18700 fluorescence intensity (a.u.).

Consider “AATTAATTAATTAGTCTGTTCTTATTGCTTAGTGTACTACCGGAGTCACCTAGTGCAG”, for which the binding signal is 53600 fluorescence intensity (a.u.). With “GTGATGAGTGATGACCCGGAGAATGAGAGAGGCGACTGTGCGGAGTCACCTAGTGCAG”, the binding signal was 3800 fluorescence intensity (a.u.). To “TGAATTACTCAATTGAATTGGTGTTATGTAATAAACTGCTCGGAGTCACCTAGTGCAG” belongs 5970 fluorescence intensity (a.u.); to “ACAAATTGGTCACTGGCTGAATAGTTTCTACATCAGTTAACGGAGTCACCTAGTGCAG”, 6570 fluorescence intensity (a.u.); to “GTACATTTTAATGATTATATTATGATGATGAAAATTGTATCGGAGTCACCTAGTGCAG”, 15300 fluorescence intensity (a.u.).

As for “CCCGTGGCTCGACTTGATGGCGTGGAGAATGGACGAGTACCGGAGTCACCTAGTGCAG”, the binding signal was 6970 fluorescence intensity (a.u.). Then “CACCAATCAGGGTTCCAAGTAGAAGAGGTGGGCAGAGAGCCGGAGTCACCTAGTGCAG”, with 6870 fluorescence intensity (a.u.). With “TGCTAGTTAAATTGGGATAAAATAATGGGCCCATTTATTTCGGAGTCACCTAGTGCAG”, the binding signal is 4520 fluorescence intensity (a.u.). Then “AATCAAATTGCCACTTAAATCTATTGCCTCAAGTGAACAGCGGAGTCACCTAGTGCAG”, with 16100 fluorescence intensity (a.u.); and “GCTAATAGATTGCTATTGTATCTGCTCTTATGCATGATCGCGGAGTCACCTAGTGCAG”, with 61200 fluorescence intensity (a.u.). To “TCCGATTGATTACCTTCTATAAATACCTCACCCCACCCCTCGGAGTCACCTAGTGCAG” belongs 57600 fluorescence intensity (a.u.). To “CCCTAATCCCATTTAATCAGCACAGCTTCTTAATTACTCCCGGAGTCACCTAGTGCAG” belongs 6810 fluorescence intensity (a.u.); to “TCTTCTGATTGCTTTCACACAAGATCCAGCAAAATTAATTCGGAGTCACCTAGTGCAG”, 16900 fluorescence intensity (a.u.); to “ACAATTGAATGATTGATTGCAGCTCAAGCTTCAATCCGCACGGAGTCACCTAGTGCAG”, 63900 fluorescence intensity (a.u.). Consider “CCTGATTTCTAAAGAAAGCCGTCCGGTTTTAACTGAGTCTCGGAGTCACCTAGTGCAG”, for which the binding signal is 10100 fluorescence intensity (a.u.).

As for “GGCCTAATTCATTGACGGGAACTAAGTGGGCTGAATTCGTCGGAGTCACCTAGTGCAG”, the binding signal is 7250 fluorescence intensity (a.u.).

As to “CATTTGATTGTATTTCCATCTTATTCTTAATCTGTATAAGCGGAGTCACCTAGTGCAG”, the binding signal was 32100 fluorescence intensity (a.u.).

Regarding “GTATTAATCATGTTTTATCATCTAACAACAACGAAAATACCGGAGTCACCTAGTGCAG”, the binding signal is 7970 fluorescence intensity (a.u.). With “GGATAGAATTGATTGAGCGAGAGAGAGAATTGAACACAAACGGAGTCACCTAGTGCAG”, the binding signal was 21200 fluorescence intensity (a.u.). For “CATAATTGCACGATCATTGATTTTGGAACATTCTGAGGCTCGGAGTCACCTAGTGCAG”, the binding signal was 57100 fluorescence intensity (a.u.).

Turning to “AGCCAATCAGAATCCAAATAAAACATTCTTGCAGCAGGCGCGGAGTCACCTAGTGCAG”, the binding signal was 15900 fluorescence intensity (a.u.).

Turning to “AATATATTGACATTGATATCTTATAAAGAGCCTATAGATACGGAGTCACCTAGTGCAG”, the binding signal is 5820 fluorescence intensity (a.u.). Then “ACGTAATTATAATTTATTTTATTATGAGTTGTTTTATCACCGGAGTCACCTAGTGCAG”, with 37000 fluorescence intensity (a.u.); and “GGTAATTGATTATGCACCTGATCTAGATACATGTACAGCTCGGAGTCACCTAGTGCAG”, with 61800 fluorescence intensity (a.u.).

For “TGCTAATGGACTTATTACTTTTGCTTGCTTTAATTTTGCCCGGAGTCACCTAGTGCAG”, the binding signal was 14600 fluorescence intensity (a.u.). To “GTTAATGATTAATTAGAGCATTTGTTGTCTCAACTATTGTCGGAGTCACCTAGTGCAG” belongs 58600 fluorescence intensity (a.u.); to “TGCTAATTGGGGATTTTCACATTCATGCTGTGTTAGCAGGCGGAGTCACCTAGTGCAG”, 54700 fluorescence intensity (a.u.); to “TGGATAATTAAGCTCATGAGACGACAACGAACAATGAATGCGGAGTCACCTAGTGCAG”, 8610 fluorescence intensity (a.u.). On to “GCGAAATTAATCTTTTGGTTGTTTCTACCTTTGCTCTGATCGGAGTCACCTAGTGCAG”, for which the binding signal is 5540 fluorescence intensity (a.u.). As to “CTACCTTTAATTAGCTTTGCCATAAACGACGTGGGAGTATCGGAGTCACCTAGTGCAG”, the binding signal was 10300 fluorescence intensity (a.u.). To “ATGATGATTGGTTGGTTACGGGCATGTTCAGATTGTAGCCCGGAGTCACCTAGTGCAG” belongs 54900 fluorescence intensity (a.u.).
